# Experimental data published in the supplement of paper PMC6555819.
# What was measured:
# Test in all cases: PBM binding z-score (relative to random genomic background probes); higher = stronger binding; sequences stand for … in GC…GCGATTGACAGCGTAGAATGAAGG
# [1] = system: FXR:RXRa (NR concentration 270 nM, RXRa partner concentration 90 nM)
# Method in brief: (§1)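 Antibodies against each partner of ligand-free nuclear receptor dimers (one per run) detected binding on custom Agilent 4×180K protein-binding microarrays after 1 h incubation. The double-stranded probes had 34-nt variable regions carrying direct-repeat seeds, single-nucleotide variants, half-site ablations and random human genomic background sequences. Binding z-scores, from regression-normalized fluorescence, use the random background probes as reference.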
# [2] = system: LXRa:RXRa (NR concentration 270 nM, RXRa partner concentration 90 nM)
# Method in brief: as §1
# [3] = system: LXRa homodimer (NR concentration 270 nM)
# Method in brief: as §1
# [4] = system: LXRb:RXRa (NR concentration 270 nM, RXRa partner concentration 90 nM)
# Method in brief: as §1
# [5] = system: PPARa:RXRa (NR concentration 270 nM, RXRa partner concentration 90 nM)
# Method in brief: as §1
# [6] = system: PPARg:RXRa (NR concentration 180 nM, RXRa partner concentration 90 nM)
# Method in brief: as §1
# [7] = system: PPARg:RXRa 270nM:90nM, anti-RXR (NR concentration 270 nM, RXRa partner concentration 90 nM)
# Method in brief: as §1
# [8] = system: PPARg:RXRa 30nM:10nM, anti-RXR (NR concentration 30 nM, RXRa partner concentration 10 nM)
# Method in brief: as §1
# [9] = system: PPARg:RXRa 90nM:30nM, anti-RXR (NR concentration 90 nM, RXRa partner concentration 30 nM)
# Method in brief: as §1
# [10] = system: LXRb homodimer (NR concentration 270 nM)
# Method in brief: as §1
Sequence,PBM binding z-score [1],PBM binding z-score [2],PBM binding z-score [3],PBM binding z-score [4],PBM binding z-score [5],PBM binding z-score [6],PBM binding z-score [7],PBM binding z-score [8],PBM binding z-score [9],PBM binding z-score [10]
TCGAGTAAGTTACGGGGGCATTCAGGGATGAAGA,1.79,1.83,0.43,4.1,2.64,1.06,1.98,1.45,1.77,
CTTACTGGGCCAAAGGTCATTGATTCCAATGCTC,5.59,5.54,4.28,5.06,,,11.2,14.3,13.6,0.936
CCGACTGGGTCAAAGGTTACCATACTCAGTACGA,4.79,4.3,0.367,4.02,,12,10.2,9.87,11.1,-0.508
CTATGTAGGTTAAGGCGGTCATTCAGTTTGAAAG,1.17,2.21,1.95,1.37,3.24,4.29,4.25,1.38,3.3,
TAGAGTAGGTTACGGGGGCATTCAGGGATGAAGA,2.76,3.19,1.55,5.06,4.61,7.4,6.43,4.51,5.78,
TAGCCTAGGTCATTCAGGGGCTAGTATAGAAAGC,4.83,3.69,0.257,2.77,,2.12,2.22,0.575,1.45,0.83
TCGAGTAGGTTACGGGGGCAATCAGGGATGAAGA,1.97,2.28,0.238,4.49,4.14,6.62,5.6,3.37,4.85,
CCGAGTAGGTTACGATGGGGCATTCAGTGCGAAT,0.181,6.63,-0.148,3.71,1.42,0.775,1.01,-0.257,0.557,
CTACGTAGGTTAAGGGGGTCATTCAGTTTGAAAG,5.02,5.26,2.48,6.14,5.67,4.41,5.7,2.76,4.84,
CTATGTAGGTTAAGGGTGTCATTCAGTTTGAAAG,0.954,1.2,0.0163,1.33,4.61,8.17,7.44,6.35,8.04,
CCGAGTACGTTACGAGGGGGCATTCAGTGCGAAT,1.3,3.11,0.927,4.03,2.23,0.00178,0.968,-0.231,0.521,
CTATGTAGGTTAAGGGGGTCATTCAATTTGAAAG,5.04,4.74,2.45,6.26,6.18,8.92,7.74,5.91,8.06,
TCGAGTAGGTTACGGGGGCCTTCAGGGATGAAGA,1.17,1.71,0.239,4.15,2.99,2.78,3.68,1.85,2.72,
CTATGTAGGTTAAGGGGGTCATTTAGTTTGAAAG,5.01,4.94,3.42,6.37,5.83,8.48,7.62,6.07,7.54,
CCGAGTAGGTTACGAGGGGGCATTGAGTGCGAAT,2.26,7.11,1.25,6.12,3.55,2.61,3.24,1.03,2.58,
CCGAGTAGGTTACAAGGGGGCATTCAGTGCGAAT,2.05,7.37,2.35,6.52,3.41,2.25,3.68,0.773,2.98,
CTATGTAGGTTAAGGTGGTCATTCAGTTTGAAAG,1.04,1.15,0.413,1.09,3.64,5.35,4.98,2.07,4.28,
TCGAGTAGGTTACGGGGGTATTCAGGGATGAAGA,1.78,2.4,0.457,4.07,3.45,4.49,4.53,2.64,3.61,
CCGAGTAGGTTACGAAGGGGCATTCAGTGCGAAT,0.672,6.11,-0.15,4.02,1.83,1.04,1.55,-0.292,0.939,
CTATGTAGGTTAAGGGGGTCATCCAGTTTGAAAG,4.86,4.86,2.5,6.27,6.19,8.53,7.67,6.02,7.82,
CTATGTAGGGTAAGGGGGTCATTCAGTTTGAAAG,5.03,4.71,2.41,6.36,6.11,8.15,7.52,5,7.42,
TCGAGTAGGTTACGGGTGCATTCAGGGATGAAGA,0.435,0.756,-0.274,0.94,2.22,2.3,2.7,2.01,2.23,
CTGTGTAGGTTAAGGGGGTCATTCAGTTTGAAAG,5.15,4.93,3.47,6.55,5.67,6.19,6.47,4.23,5.78,
CTAGGTAGGTTAAGGGGGTCATTCAGTTTGAAAG,4.79,4.89,2.54,6.08,5.56,6.17,6.57,3.72,5.95,
TCGAGTAGATTACGGGGGCATTCAGGGATGAAGA,1.41,1.87,0.702,4.05,2.53,1.06,2.64,2.04,2.12,
TCGAGTAGGTTACGGCGGCATTCAGGGATGAAGA,-0.0492,0.356,-0.342,0.0226,1.32,0.838,1.73,1.18,1.43,

Sequence,PBM binding z-score [1],PBM binding z-score [2],PBM binding z-score [3],PBM binding z-score [4],PBM binding z-score [5],PBM binding z-score [6],PBM binding z-score [7],PBM binding z-score [8],PBM binding z-score [9],PBM binding z-score [10]
CTATGTAGGTTAACGGGGTCATTCAGTTTGAAAG,5.18,5.6,2.97,5.87,6.19,7.77,6.92,4.45,6.47,
CTATGTAGGTTAAGGGGGTCGTTCAGTTTGAAAG,2.32,2.72,0.932,5.37,5.33,7.56,7.03,4.96,6.85,
CCGAGTAGGTTACGAGGGGCCATTCAGTGCGAAT,1.12,5.25,-0.218,3.07,1.76,1.4,1.54,0.0553,0.829,
CCGAGTAGGTTACGAGGGGGCATTCAATGCGAAT,2.32,7.34,1.1,6.15,3.62,2.64,3.7,1.21,2.45,
CTATGTACGTTAAGGGGGTCATTCAGTTTGAAAG,4.34,4.93,2.68,6.5,5.53,3.31,5.19,3.25,4.57,
TCGAGTAGGGTACGGGGGCATTCAGGGATGAAGA,2.34,2.37,0.643,4.6,3.09,4.1,4.09,3.19,3.84,
CTATGTAGGTTAAGGGGGTCATTCGGTTTGAAAG,5.21,4.84,2.94,6.16,6.15,8.47,7.83,6.21,7.86,
CTATGTAGGTTAAGGGGGTCATTAAGTTTGAAAG,4.76,4.56,2.21,5.86,6,8.78,7.7,5.93,8.13,
TCGAGTAGGTGACGGGGGCATTCAGGGATGAAGA,2.66,2.37,0.394,4.6,3.82,5.16,5.26,3.32,4.67,
CTATGTAGGTTTAGGGGGTCATTCAGTTTGAAAG,4.33,4.71,4.34,5.97,5.41,4.01,5.15,2.66,4.77,
CTATGCAGGTTAAGGGGGTCATTCAGTTTGAAAG,5.02,5.01,3,6.31,5.63,5.77,6.3,3.13,5.29,
TCGAGTAGGTTACGGGGGCAGTCAGGGATGAAGA,2.28,2.27,0.393,4.55,3.63,4.99,5.02,2.93,4.41,
CTATGTAGGTTAAGCGGGTCATTCAGTTTGAAAG,2.56,2.59,0.655,2.56,4.84,5.97,5.57,2.6,4.53,
CTATGGAGGTTAAGGGGGTCATTCAGTTTGAAAG,6.34,5.63,4.04,6.44,6.28,6.41,6.6,3.97,5.74,
TCGAGTAGGTTACGGGGGCATCCAGGGATGAAGA,2.12,2.55,0.293,4.73,4.35,6.04,6.05,3.04,5.24,
CCGAGTAGGATACGAGGGGGCATTCAGTGCGAAT,0.863,1.35,0.542,3.08,1.75,0.323,1.47,0.0307,1.08,
CTATGTAGGTTAAGGGGGTCAATCAGTTTGAAAG,4.51,4.86,1.5,5.67,5.86,8.09,7.41,5.18,7.66,
TCGACTAGGTTACGGGGGCATTCAGGGATGAAGA,2.94,2.96,1.01,5.58,4.29,6.51,5.97,4.68,5.76,
CTATCTAGGTTAAGGGGGTCATTCAGTTTGAAAG,5.03,4.71,2.63,6.25,5.95,8.5,7.76,6.25,7.89,
TCGAGTAGGTTACGGGGGCATTCAAGGATGAAGA,2.72,3.01,0.487,4.72,4.27,6.08,5.8,3.65,4.94,
CCGAGTAGGTTACGAGGGGGCGTTCAGTGCGAAT,1.13,6.33,0.912,5.52,3.11,2,3.17,0.694,2.26,
CTATGAAGGTTAAGGGGGTCATTCAGTTTGAAAG,5.47,5.4,3.45,6.37,5.65,5.21,6.01,3.46,5.16,
CCGAGTAGGTTACGTGGGGGCATTCAGTGCGAAT,2.27,7.98,1.53,6.74,3.6,1.87,3.65,0.89,2.73,
TGGAGTAGGTTACGGGGGCATTCAGGGATGAAGA,3.28,3.37,1.38,5.17,4.73,7.46,6.49,4.07,5.66,
TCGAGTCGGTTACGGGGGCATTCAGGGATGAAGA,1.7,1.82,0.317,4,2.75,1.46,2.62,1.58,2.15,
CTATGTAGGTTAAGGGGGTGATTCAGTTTGAAAG,1.52,1.98,0.79,3.83,4.69,7.43,6.74,4.44,6.29,
